# Experimental data taken from PubChem BioAssay AID2546 (National Center for Advancing Translational Sciences (NCATS), 2010).
# The campaign covered roughly 310,000 compounds. About 11,000 (3.5%) were called active. Another 8% or so got no clear call; they are omitted. The entries come from a sample that favours actives as a whole. Values without a mark were called inactive. Calls follow the shape of the dose curve; as a rule, active = well fitted inhibition curve with a large enough effect; inconclusive = small, poorly fitted or top-dose-only effect, or effect the other way; inactive = flat fitted curve, though single readings scatter.
# Assay: VP16 counterscreen qHTS for inhibitors of ROR gamma transcriptional activity;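 also: Gal4-VP16 expression switched on by copper sulfate through the metallothionein promoter; nearly all actives have a fitted effect of over 50% in size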
# Details: Drosophila S2 Gal4-VP16 UAS-luciferase, luminescence, 20 h; series mostly up to 53.6 µM; activity, negative = inhibition: at the top concentration
# From the text: NIH Molecular Libraries Probe Production Network [MLPCN]
# NIH Chemical Genomics Center [NCGC]
# Assay Provider: Dan Littman, New York University
# The retinoic acid-related orphan receptor (ROR) gamma is a transcription factor that has a central role in the differentiation of Th17 cells, a subset of T helper cells that secrete the inflammatory cytokines IL-17, IL-17F, and IL-22. Th17 cells have been implicated in graft versus host disease, autoimmune disease and asthma. ROR gamma is induced in naive T helper cells in the presence of TGF-beta combined with IL-6, IL-21, or IL-23, and thereafter directs the expression of the Th17 lineage cytokines. To identify nonspecific inhibitors, a Drosophila Schneider cell line was stably transfected with two vectors: a gene expressing a fusion of the Gal4 DNA binding domain and VP16 transactivation domain under the control of the metallothionine promoter and a Photinus luciferase reporter regulated by the Gal4 binding site enhancer, UAS. […] Small molecule inhibitors that inhibit components common to the RORgt and VP16 assays, such as the Gal4 DNA binding domain or the UAS luciferase reporter, will be active in both assays and thus scored as nonspecific.
# For screening, 600 cells in 4 uL/well were dispensed into white solid 1536-well plates (Grenier) using a solenoid-based dispenser. Following transfer of 23 nL compound or DMSO vehicle by a pin tool, the plates were incubated 1 hr at ambient temperature, and 1 uL/well copper sulfate (700 uM final concentration) was added. The plates were centrifuged 15 s at 1000 RPM and incubated 20 hr at ambient temperature. After addition of 1.5 uL Photinus luciferase detection reagent, the plates were incubated 10 min at ambient temperature and then read by a ViewLux (Perkin Elmer) to detect luminescence.
# % is scaled to controls: 0 for no effect and ±100 for the full control effect; potency is read from the fitted curve at half-maximal effect.
Compound,"activity, negative = inhibition",Potency
Cc1ccc2oc(C(=O)N3CCN(C)C[C@@H]3C(C)C)c(C)c2c1,20.7%,
COc1ccc2[nH]c(=O)c(CN(Cc3cccnc3)S(=O)(=O)c3ccccc3F)cc2c1,-3.02%,
Cc1cc(N2CCCC2)n2nc(C)c(-c3ccccc3)c2n1,8.17%,
O=C(/C=C/c1ccccc1[N+](=O)[O-])NCC1CCCO1 (centres undefined),3.92%,
O=C(CCCC(=O)N1CCN(c2cccc(Cl)c2)CC1)c1ccccc1,1.45%,
O=C(NCC1COc2ccccc2O1)C1(c2ccccc2)CCCC1 (centres undefined),-20.2%,
Cc1ccc(-c2ccnc3[nH]n(-c4ccccc4)c(=O)c23)cc1,-8.24%,
Cc1onc(C(=O)Nc2ccc3c(c2)OCO3)c1[N+](=O)[O-],-0.154%,
CC1=C(C(=O)OCC2CCCCC2)C(c2ccc(F)cc2)NC(=O)N1 (centres undefined),2.73%,
CCCCCCC(O)(CCN1CCCCC1)c1ccccc1 (centres undefined),-16.4%,
Cc1n[nH]c(=O)n1-c1ccc(C(C)C)cc1,6.72%,
CCc1ccc(N(CC(=O)NCc2cccnc2)S(=O)(=O)c2ccccc2)cc1,,14.1 µM (active)
N#CC1(NC(=O)COC(=O)CCN=C2NS(=O)(=O)c3ccccc32)CCCCC1,-10%,
CC(=O)Nc1cccc(OCC(=O)/C=C2\N(C)c3ccccc3C2(C)C)c1,,3.16 µM (active)
O=C(Nc1ccc(C(=O)N2CCCCC2)cc1)c1cccc([N+](=O)[O-])c1,19.8%,
CCN(Cc1ccncc1)C(=O)c1cccc(S(=O)(=O)N2CCOCC2)c1,-0.785%,
COc1ccc(CCc2nc(-c3cccs3)no2)cc1,6.91%,
CC(=O)/C(=N\Nc1ccc(Cl)cc1Cl)Sc1cccc2cccnc12,,5.01 µM (active)
Cc1cccn2cc(-c3cccc(S(=O)(=O)N4CCCCC4)c3)nc12,-7.96%,
CCC1(C)Cc2c(sc3[nH]c(=S)n(Cc4ccccc4)c(=O)c23)CO1 (centres undefined),,1.26 µM (active)
CN(Cc1ccccc1)C(=O)CSc1nc2ccccc2[nH]1,-4.72%,
COc1ccc(-c2nc3ccccc3c(=O)n2CCc2ccc(O)cc2)cc1,4.13%,
Cc1cccc([C@@H]2[C@@H]3C(=O)N(Cc4ccccc4)C(=O)[C@@H]3[C@]3(C)C(=O)N(c4ccc(Br)cc4)C(=O)N23)c1,-8.45%,
CC(C)c1ccc(NC2CCCN(C(=O)c3ccncc3)C2)cc1 (centres undefined),,1.58 µM (active)
Cc1cccn2c(=O)c(/C=C(\C#N)C(N)=O)c(N3CCCCCC3)nc12,10.7%,
Cc1ccc(OCCCC(=O)Nc2ccc(S(=O)(=O)Nc3cc(C)nc(C)n3)cc2)cc1,0%,

Compound,"activity, negative = inhibition",Potency
CC(C)c1c(C(=O)N/N=C/c2ccc(-c3ccccc3)cc2)nnn1-c1nonc1N,-8.19%,
Cc1nc(=O)c(-c2ccccc2)c(C)n1-c1ccc(Br)cc1,-1.26%,
Cn1cccc1-c1nc2ccccc2n1C,-16.5% [at 10 µM],
O=C(NCCCN1CCCC1=O)C(=O)NCC1OCCN1S(=O)(=O)c1ccc(Br)cc1 (centres undefined),20.7%,
Cc1n[nH]c(=O)nc1N/N=C/c1cccs1,,11.2 µM (active)
CN(C)CCCNC(=S)NCc1ccc(Cl)cc1,7.1%,
S=c1[nH]nc(-c2ccncc2)n1/N=C/c1ccccc1Cl,2.33%,
Cc1cc(Cl)c(S(=O)(=O)NCc2cccnc2)cc1OCC(N)=O,12.9%,
O=C(Nc1ccccc1Cl)/C(Cl)=C(\Cl)S(=O)c1ccccc1 (centres undefined),,0.794 µM (active)
O=C(O)c1ccc(N/N=C/c2ccc3ncccc3c2)cc1,,0.398 µM (active)
CN(Cc1ccccc1)C(=O)C(=O)c1cn(CC(=O)N2CCCC2)c2ccccc12,-8.1%,
Cc1cc(C)cc(NC(=O)C2CCCN2S(=O)(=O)c2cccc3cccnc23)c1 (centres undefined),0.608%,
CN(C)/C=C1/C(=O)Nc2ccccc21,16.7%,
Cc1c(C(=O)N2CCCc3ccccc32)oc2ccccc12,-1.3%,
CCCCN=C1N/C(=C\c2ccco2)C(=O)N1c1ccccc1,12.7%,
O=C(N/N=C/c1ccc2c(c1)OCO2)c1ccc(Cn2cc([N+](=O)[O-])cn2)o1,-6.56%,
COc1cc(NC(=O)c2ccccc2)c(OC)cc1NC(=O)Cc1ccccc1,-4.59%,
COc1ccc(NC2CCCN(C(=O)c3ccncc3)C2)cc1 (centres undefined),1.45%,
O=C1NCC(=O)N(Cc2ccccc2)/C1=C/c1ccccc1,0.172%,
CCn1c(-c2ccoc2C)n[nH]c1=S,-27%,
O=C(NC(=S)NC1CCCCC1)c1ccc(Cl)cc1,-0.126%,
CCCCc1nc2cc(C(=O)NCCc3cnn(C)c3)ccc2o1,-4.88%,
COc1ccc(Nc2cc(C)nc(-n3nc(C)cc3C)n2)cc1,,1.12 µM (active)
NS(=O)(=O)c1ccc(CCNC(=O)c2nc(CS(=O)(=O)c3ccc(Cl)cc3)no2)cc1,0.186%,
CCOc1ccc(CN(C)C(=O)c2ccc(=O)[nH]c2)cc1,8.5%,
Cc1ccnc(NS(=O)(=O)c2ccc(NC(=O)c3ccc(S(=O)(=O)N4CCOCC4)cc3)cc2)n1,-1.2%,

Compound,"activity, negative = inhibition",Potency
O=C(Nc1cccc(C(F)(F)F)c1)c1cc(Br)cc(Br)c1O,,4.47 µM (active)
O=c1c2ccccc2nc2n1C(CSCc1cccc(C(F)(F)F)c1)CS2 (centres undefined),,7.94 µM (active)
COc1ccc(C2c3[nH]c4ccccc4c3C[C@H]3C(=O)N(CC(C)C)CC(=O)N23)c(OC)c1 (some centres undefined),-0.271%,
CC(=O)Nc1cccc(/C(C)=N/NC(=O)c2ccccc2Cl)c1,-3.27%,
O=C(O)C1CC=CCC1C(=O)Nc1ccccc1C(=O)N1CCN(c2ccccc2)CC1 (centres undefined),13.5%,
CC/C(C)=N/Nc1nc2sc3c(c2c(=O)[nH]1)CC(C)(C)OC3,-5.75%,
CCCN(CC1COc2ccccc2O1)C(=S)Nc1ccc(C)cc1 (centres undefined),,12.6 µM (active)
COc1ccc(/C=N/NC(=O)C2CC2)c(OC)c1OC,-0.0485%,
COc1cc2c(cc1OC)C(c1ccccc1Br)NC(=O)C2 (centres undefined),-3.64%,
CN(CCNC(=O)c1cc2c(-c3ccccc3F)nn(C)c2s1)C1CCCCC1,1.6%,
Cc1cc(NC(=O)c2cnn3cccnc23)n(-c2ccccc2)n1,-28.7%,
CCCOc1ccc(CNC(=O)C2CCN(c3nn4c(=O)cc(C)nc4s3)CC2)cc1,-5.78%,
CC1CN(C(=S)Nc2cccc(F)c2)CC(C)O1 (centres undefined),-1.44%,
Cc1cc(CN(C)C(=O)c2cc(COc3ccc(C)c(C)c3)on2)n[nH]1,-25.2%,
Cc1cc(C)cc(C(=O)OCC(=O)NCCNC(=O)COC(=O)c2cc(C)cc(C)c2)c1,,0.0891 µM (active)
Cc1nc([N+](=O)[O-])cn1CC(=O)Nc1ccc(Cl)cc1,-5.36%,
CC(C)[C@@H]1COC(c2cccc(C3=N[C@H](C(C)C)CO3)c2)=N1,5.4%,
CCCc1nc(SCC(=O)N2CCCC2)c2c(=O)n(C)c(=O)n(C)c2n1,7.13%,
Cc1noc(C)c1/C=N/Nc1ccc2ccccc2n1,6.11%,
COc1ccc(NC(=O)CCN2C(=O)/C(=C/c3ccc4c(c3)OCO4)SC2=S)cc1,-2.97%,
CC(C)c1ccc(N2CCN(C(=O)c3ccccc3NC(=O)/C=C(\C(=O)O)c3ccccc3)CC2)cc1,,1.12 µM (active)
Cc1ccc(S(=O)(=O)N2CCOCC2)cc1C(=O)NCc1ccc(F)cc1,3.52%,
COc1cccc(NC(=O)CCc2nnc3ccc(N4CCC(C)CC4)nn23)c1,-2.26%,
CCc1ccc(-c2nc(SCC(=O)NC3CCCC3)n[nH]2)cc1,,14.1 µM (active)
CC(=O)c1c(C)oc2ccc(NS(=O)(=O)c3ccc(C(=O)O)cc3)cc12,4.83%,
CCn1c(C(C)C)n[nH]c1=S,2.29%,

Compound,"activity, negative = inhibition",Potency
CCN(CC)S(=O)(=O)c1ccc(N2CCN(C)CC2)c(NC(=O)Nc2ccccc2F)c1,-4.65%,
COc1ccc(N(Cc2ccc(N(C)C)cc2)C(=O)c2ccc(S(C)(=O)=O)cc2)cc1,3.23%,
FC(F)(F)c1nc2ccccc2nc1N/N=C/c1ccc(Cl)cc1,,10 µM (active)
O=C(CCN1CCN(c2ccccc2)CC1)NNC(=S)Nc1ccccc1,-17.3%,
COc1ccccc1C(=O)N/C(=C/c1ccco1)C(=O)Nc1ccc(C(=O)O)cc1,2.53%,
O=C(C[n+]1cc(Br)cc2ccccc21)c1ccc(F)cc1,16.3%,
COC(=O)c1ccc(N2CCOCC2)c(NC(=O)c2ccc(Br)o2)c1,-9.5%,
COc1ccc(CCn2ccc(O)c(Cc3ccc(Cl)cc3Cl)c2=O)cc1OC,7.07% [at 10 µM],
COc1ccccc1CCNC(=O)c1c(C)nn(CC(C)C)c1Cl,22.8%,
COc1ccc(-c2[nH]ncc2/C=N/NC(=O)c2cc(Br)ccc2O)c(OC)c1,,0.891 µM (active)
COc1ccc(CSc2nnnn2-c2ccc(O)cc2)cc1F,-0.122%,
CCCNC(=O)c1cnc(-c2ccccc2)nc1-c1ccccc1,14.3%,
COc1ccc(C(=O)/C=C/Nc2ccccn2)cc1,,3.55 µM (active)
COc1cccc(-c2cccc(NC(=O)C3CCN(C4CCC4)CC3)c2)c1,-0.379%,
O=C(NCCc1ccccc1)C1CC1,-4.59%,
COc1ccc(NC(=O)COc2ccc(C(=O)c3ccc(F)cc3)cc2)cc1S(N)(=O)=O,-23.6%,
CCOC(=O)c1csc(CCNC(=O)c2oc3c(Cl)cc(C)cc3c2C)n1,-0.695%,
CC(=O)Nc1ccc(S(=O)(=O)NC2Cc3ccccc3C2)cc1,4.49%,
CCOC(=O)[C@H]1[C@H]2COc3cc(OC)ccc3[C@@H]2N2C(=O)N(c3ccc(Br)cc3)C(=O)[C@@]12C,3.39%,
COc1ccc(C(=O)Nc2cccnc2)cc1C(=O)Nc1cccnc1,-9.29%,
O=C(NCc1ccncc1)NC12CC3CC(CC(C3)C1)C2,3%,
COc1ccc(-c2cc(C(F)(F)F)nc(S(C)(=O)=O)n2)cc1OC,,5.62 µM (active)
COc1ccc(S(=O)(=O)Nc2ccc(O)c(Sc3nc4ccccc4s3)c2)cc1,-20.8%,
O=C(CO/N=C/c1ccccc1O)NNC(=O)c1ccccc1Cl,,14.1 µM (active)
COc1ccc(Nc2ncnc3ccc(OC)cc23)cc1,-2.23%,
O=c1cc(-c2ccc(O)c(O)c2)oc2cccc(O)c12,,12.6 µM (active)
